In PubChem BioAssay (Tox21):
Results filed as inconclusive are left out. A number with no mark means an inactive call. Active and inactive are the calls of the source. The call rests on the fitted dose curve; in most records, active means well fitted activation curve with a large enough effect in the signal ratio in the repeat runs (not every such curve was filed as active); inconclusive means weak or mixed curves; inactive means flat fitted curve, though single readings scatter; the % refers to the signal ratio.

Assay: qHTS assay to identify small molecule agonists of H2AX (AID 1224845)
Settings: CHO-K1 phospho-H2AX Ser139 HTRF, 3 h; series mostly up to 154 µM; activation (H2AX phosphorylation): at the top concentration
Description: National Center for Advancing Translational Sciences [NCATS]
NIH Chemical Genomics Center [NCGC]
U.S. Environmental Protection Agency [EPA]
National Institutes of Environmental Health Sciences [NIEHS]
National Toxicology Program [NTP]
U.S. Food and Drug Administration [FDA]
HTRF phospho-H2AX (Ser139) assay (Cisbio Bioassays, US) enables the quantitative detection of the histone variant H2AX when phosphorylated on serine 139. When double-stranded DNA breaks, either by ionizing radiation or endogenous physiological processes, H2AX becomes phosphorylated at Ser139. This phospho-Ser139 serves as a sensitive biomarker for the detection of such breaks, localizing the site of DNA repair. So, HTRF phospho-H2AX Ser139 is a pertinent assay to study genome stability, the cell cycle, DNA repair, and it serves as a biomarker for cancer, and to understand aging. Wild type CHO-K1 cells were used to identify the inducers of Phospho-H2AX Ser 139 from the Tox21 10K compound collections.
Tox21 Assay Protocol Summary:
The CHO-K1 cells suspended in culture medium containing 10% FBS were dispensed at 1000 cells/ 3 ul/well in 1536-well white wall/solid bottom plates (Greiner Bio-One North America, NC) using a Multidrop Combi (Thermo Fisher Scientific Inc., Waltham, MA). After the assay plates were incubated at 37C overnight, 23 nl of compounds at 15 concentrations (from 5-48 columns) or positive control (from 1 to 4 columns) were transferred to the assay plates using a Pintool station (Wako, San Diego, CA) into each well resulting in a final DMSO concentration of 0.76%. After 3hr incubation at 37C, 1 uL/well Supplemented Lysis buffer (diluted 100 fold blocking reagent in lysis buffer) (HTRF Phospho-H2A.X (S139) Assay kit from Cisbio US Inc., Bedford, MA) was added using a Flying Reagent Dispenser (FRD) (Aurora Discovery, CA). After 10sec spin at 1000 rpm in a plate centrifuge, the assay plates were incubated at room temperature for 30 min. Then followed by the addition of 1 uL/well detection buffer (containing a mixture of two antibodies, one labeled with cryptate, Anti pH2AX (S139)-K and another labeled with d2, Anti H2AX-d2) using FRD. After incubation at room temperature for 24 hr, the time resolved fluorescence at excitation 320 nm and emissions at 665 nm and 620 nm was measured using an Envision plate reader (PerkinElmer, Waltham, MA).
On the % scale 0 is the no-effect control and ±100 the full control effect; potency means the concentration at half of the fitted maximal effect.

Row | Compound | activation (H2AX phosphorylation) | Potency
1 | CC(=O)Nc1ccc(N=Nc2cc(C)ccc2O)cc1 | -0.113% | 
2 | CCc1c(C)cc(N)c(CC)c1N | 0.632% | 
3 | CSc1ccc(O)cc1C |  | 113 µM (active)
4 | CCCCCCCCSCc1cc(C)c(O)c(CSCCCCCCCC)c1 | 1.93% | 
5 | c1ccc(C[P+](c2ccccc2)(c2ccccc2)c2ccccc2)cc1 | 4.02% | 
6 | CCC(O)CO (stereo not given) | -2.61% | 
7 | CC(C=O)c1ccccc1 (stereo not given) | -1.62% | 
8 | CC1CCC(C(C)(C)O)CC1 (stereo not given) | -1.56% | 
9 | C=CC(C)(C)O | -2.82% | 
10 | CCOC(=O)C1=NN(c2ccc(Cl)cc2Cl)C(C)(C(=O)OCC)C1 (stereo not given) | 6.76% | 
11 | COc1cc(OC)nc(NC(=O)NS(=O)(=O)Nc2ccccc2C(=O)N(C)C)n1 | 0.25% | 
12 | O=C(Cl)c1ccc(Cl)cc1Cl |  | 101 µM (active)
13 | C=CCc1cc(S(=O)(=O)c2ccc(O)c(CC=C)c2)ccc1O | -0.957% | 
14 | Cc1cc(C)c(O)c(C(C)(C)C)c1 | 1.39% | 
15 | CCC(=O)OC/C=C(\C)CCC=C(C)C | -3.87% | 
16 | CCCCCCCCCCCCS(=O)(=O)Cl | 0.0057% [at 31.6 µM] | 
17 | Clc1ccc2c(Cl)ccnc2c1 | -3.95% | 
18 | O=C1OCc2ccccc21 | 2.75% | 
19 | N#CCCOCCC#N | -1.37% | 
20 | CC(C)c1ccc2sc3ccccc3c(=O)c2c1 | -4.26% | 

Row | Compound | activation (H2AX phosphorylation) | Potency
21 | CCOC(=O)OC(=O)OCC | -1.55% | 
22 | CC1(C)[C@H]2CC[C@]1(C)C(=O)C2 | -2.48% | 
23 | CC(C)C(=O)C(C)C | -0.255% | 
24 | NC(=O)C1CO1 (stereo not given) | -0.125% | 
25 | C/C(=N\[Si](C)(C)C)O[Si](C)(C)C | -2.51% | 
26 | CC1(C)[C@H](C(=O)OCc2cccc(Oc3ccccc3)c2)[C@@H]1C=C(Cl)Cl | -2.86% | 
27 | CSc1nnc(C(C)(C)C)c(=O)[nH]1 | -0.559% | 
28 | CCCOC(=O)c1ccc(O)cc1 | 0.368% | 
29 | CCN(CC)c1ccc(C=O)c(O)c1 | 6.39% | 
30 | Oc1ccc(Cl)cc1C1CCCC1 | 1.71% | 
31 | O[Si](c1ccccc1)(c1ccccc1)c1ccccc1 | -3.63% | 
32 | Clc1cccc(Cl)n1 | -2.51% | 
33 | O=C(Nc1ccc([N+](=O)[O-])cc1)Nc1ccc([N+](=O)[O-])cc1 (tested in a mixture with another compound) | -7.06% [at 70.9 µM] | 
34 | ClC(c1ccccc1)(c1ccccc1)c1ccccc1 | -0.58% | 
35 | CCc1cccc(C)c1N(C(=O)C(=O)O)C(C)COC (stereo not given) | -0.663% | 
36 | C1CCSC1 | -3.68% | 
37 | CCCCC/C=C\C=C\C(=O)OCC |  | 59 µM (active)
38 | CCOC(=O)[C@H](C)O | 1.26% | 
39 | COc1cc2ncnc(Nc3cccc(Cl)c3)c2cc1OC | 1.29% [at 31.6 µM] | 
40 | CC/C=C(\C)C=O | -0.621% | 
